Assay results from the supplement of paper PMC10681739.

biological target: T1, ETS1 (UniProt P14921); test: ETS1 binding intensity (PBM fluorescence), ETS1 alone (arbitrary fluorescence units); higher = stronger binding; conditions: ETS1 concentration 1 nM; RUNX1 concentration 0 nM
T1 sequence: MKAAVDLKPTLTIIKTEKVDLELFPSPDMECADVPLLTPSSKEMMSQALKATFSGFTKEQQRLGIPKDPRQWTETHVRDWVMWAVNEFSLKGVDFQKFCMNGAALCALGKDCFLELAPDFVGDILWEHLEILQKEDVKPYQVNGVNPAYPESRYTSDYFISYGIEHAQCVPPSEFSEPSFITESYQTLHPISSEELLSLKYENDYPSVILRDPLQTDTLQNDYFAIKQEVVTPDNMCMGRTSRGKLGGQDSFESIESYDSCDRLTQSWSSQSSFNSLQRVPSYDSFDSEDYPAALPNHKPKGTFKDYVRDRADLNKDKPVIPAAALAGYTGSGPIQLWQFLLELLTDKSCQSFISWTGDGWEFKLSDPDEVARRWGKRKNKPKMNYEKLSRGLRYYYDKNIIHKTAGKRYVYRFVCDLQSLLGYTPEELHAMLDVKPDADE
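Wherever RUNX1 binding intensity (PBM fluorescence), RUNX1 alone is given: Full-length recombinant human RUNX1 bound to double-stranded 36-bp genomic probes on a high-density microarray, scored as Alexa488 fluorescence per spot via anti-RUNX1 antibody, median of four replicate spots.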

Row | Sequence | ETS1 binding intensity
1 | CAAGCCACTTCCTTTCTTGCTCCCACAACCTGTGTT | 579
2 | GAAACCTCACTCTGAGGATGTGGGTTCTGCCTTCTT | 522
3 | AGGGAACAGGAAATGCAAAAAACCACAAGGGACAAG | 2100
4 | TTTTCCGACGGAAGCCTTACTGCCGCAAACGTCACT | 556
5 | GACGCATAAACAGGAAGGCCTGCGGGAGGGCCCGCC | 855
6 | AAAGGGCAGACTTCCCTGCCCACATCTCTGCTCCTG | 462
7 | GCGCGCTTCCGCCTTCATGCTAGCAACGCCCGCAGT | 566
8 | CATCAAAAACAGAGGAAGCCACAGCAAATTGCTGCC | 523
9 | GAACCCCAAGTTCCGGCTGGCACTGCGGCGGAGCCT | 452
10 | GCTTTGCAGTTTCCTCTATGGAACACCACACACAGT | 621
11 | GGCGGAACTTGTGCGTACGCTGGAAAACCGCTGGGG | 385
12 | ATGCGAGTCTGCTTCCTGCCACAAATCACAATTTGA | 665
13 | GCTCGCGTCATCCTGCAGCGCCGACACCACAGACAC | 501
14 | GCCGGTGAGGGCGGAAGTGGTAAGACTGACGTGTCC | 6840
15 | CTCCGGGAACAGCGGAAAAGGGACCGCATGAACCTC | 900
16 | GGTCTGGAGGATGTTTGCAGCTGCTGTGGGTGGTGG | 586
17 | AAGCTTCCTGGCCCTTTAAAAATGGCGGTTCCGCAC | 519

biological target: RUNX1 (UniProt Q01196); test: RUNX1 binding intensity (PBM fluorescence), RUNX1 alone (arbitrary fluorescence units); higher = stronger binding; conditions: RUNX1 concentration 2 nM; ETS1 concentration 0 nM
Sequence (Q01196 whole entry): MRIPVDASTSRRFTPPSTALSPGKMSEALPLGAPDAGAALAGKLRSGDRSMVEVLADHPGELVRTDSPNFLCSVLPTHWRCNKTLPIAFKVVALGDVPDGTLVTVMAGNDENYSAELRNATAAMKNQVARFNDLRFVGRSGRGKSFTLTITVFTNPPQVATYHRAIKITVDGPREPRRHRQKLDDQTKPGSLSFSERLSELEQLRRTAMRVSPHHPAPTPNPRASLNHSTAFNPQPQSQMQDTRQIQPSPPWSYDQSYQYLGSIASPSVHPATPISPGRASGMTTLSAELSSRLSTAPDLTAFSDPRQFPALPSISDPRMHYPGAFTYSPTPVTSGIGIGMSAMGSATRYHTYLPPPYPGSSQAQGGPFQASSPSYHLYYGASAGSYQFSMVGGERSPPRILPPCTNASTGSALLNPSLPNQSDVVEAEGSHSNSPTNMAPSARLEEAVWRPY
Description: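 Cooperative gcPBM on 36-bp genomic probes with neighbouring ETS1 and RUNX1 sites. Recombinant human RUNX1 (2 nM) was incubated alone or with ETS1 (25 nM) and detected with anti-RUNX1 antibody plus Alexa488 secondary. Values are medians over 4 replicate spots; the RUNX1+ETS1 data were normalised to the RUNX1-only data. The probes sit in constant array flanks that are not printed.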

Row | Sequence | RUNX1 binding intensity
18 | CTTCAAAGTCAGGAAACCGTTAAACCACACTGCATC | 1100
19 | CCTGCCGAGGAAGTCCCACGTCACTGCGGTTAGAGT | 1670
20 | CCCCTCGCCCTTCCGCATTGCGGGTTACTTCGGTTG | 1900
21 | CATGCGTCACCTTCCTGTGTGGTCAGCAGTGCTTGC | 915
22 | CGAGATCCTGGCCACGGATGCGGTGGCCGCGCCTCT | 795
23 | CGAGCAGGAAGTGGCAAGATTTGATAGGCGGTCAGG | 739
24 | CAGCTCCGACTTCCGGGTGCGGTACGGCGAAGCAGA | 756
25 | CATGGTTGTTATTTCCTCACCACAATATGTGACATT | 1200
26 | AATAAAGCTACAGACTTCCGCCCACAGGTCGCCGCT | 789
27 | AGAGTCTTTTTTCCTGAGCGTTTGCGGTTTTGACTT | 10500

biological target: T1, ETS1; test: ETS1 binding intensity (PBM fluorescence) in presence of RUNX1, normalised to ETS1-only experiment (arbitrary fluorescence units); higher = stronger binding; conditions: ETS1 concentration 1 nM; RUNX1 concentration 25 nM

Row | Sequence | ETS1 binding intensity
28 | CTTCAAAGTCAGGAAACCGTTAAACCACACTGCATC | 1910
29 | CCTGCCGAGGAAGTCCCACGTCACTGCGGTTAGAGT | 2090
30 | GCCCCTAAACCGGATGCGGCAGCCACCGCGGACCCC | 16600
31 | TATCACATCCTGCCGGACAAAAAGGCCAAACCACCT | 473
32 | GAAGCTACTCTGGTTTCCTGTGGTTTTCTGAGCACT | 1320
33 | GACACGTCTTTGGAAGGATGTGGTTGCCGTGGGTTT | 5580
34 | CATGGGACCCGGAAGTGTGTGGTAAAGCGCCGGGGC | 9470
35 | ACCCCAGGTACCGGAAGACCACAATTCCCAGGAGTC | 3710
36 | CCCCTCTCTCCCACTTCCTGTGGTCTCAGTCTTTGT | 4840
37 | CCCCTCGCCCTTCCGCATTGCGGGTTACTTCGGTTG | 591
38 | CATGCGTCACCTTCCTGTGTGGTCAGCAGTGCTTGC | 468
39 | GGTCAGGTGGGCGTTTCCTGTGGGCGTCTCCAACTC | 1230
40 | CGAGATCCTGGCCACGGATGCGGTGGCCGCGCCTCT | 660
41 | CCGGCAGGAAGTTAGCATGGGCGGACCACACGGGGG | 1530
42 | GGATGAACAGGAAGCTAAAGTAAATACCACAGTGAC | 3860
43 | CGAGCAGGAAGTGGCAAGATTTGATAGGCGGTCAGG | 2940
44 | CAGCTCCGACTTCCGGGTGCGGTACGGCGAAGCAGA | 1610
45 | TTTCTGACTTCCTGTGTGCTTCAGAAACCTCAATGA | 2570
46 | CATGGTTGTTATTTCCTCACCACAATATGTGACATT | 463
47 | AATAAAGCTACAGACTTCCGCCCACAGGTCGCCGCT | 1280
48 | CACCTCCTACTTCCCCCCGCTGATAACCACCAACCC | 1790
49 | AGAGTCTTTTTTCCTGAGCGTTTGCGGTTTTGACTT | 1690
50 | TTACGTTAAGGAGGAAACTCTGTGGTTAAACTGTAG | 2050
